According to PubChem BioAssay (NCATS):
Records with an inconclusive call do not appear. Calls of active or inactive are those of the source. The call rests on the fitted dose curve; in most records, active means well fitted cell-killing curve with a large enough effect; inconclusive means small, poorly fitted or top-dose-only effect, or effect the other way; inactive means no such curve, though single readings can be large or run the other way.

Tests used:
[1] = Quantitative High-Throughput drug screen in 47 multiple myeloma cell lines against the NCATS MIPE library collection: INA6_PLB cell viability assay (AID 1918965; further: nearly all actives have a fitted effect of over 55% in size)
Method in brief: (§1)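 CellTiter-Glo luminescence (ATP) after 48 h compound exposure, 37C/5% CO2; 500 cells/well; MIPE 4.0 approved/investigational drugs pinned in; DMSO = 100%, media only = 0% viability.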

[2] = Quantitative High-Throughput drug screen in 47 multiple myeloma cell lines against the NCATS MIPE library collection: JJN3_DSMZ cell viability assay (AID 1918966; further: nearly all actives have a fitted effect of over 50% in size)
Method in brief: (§2)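 Inhibition of cell viability is measured here. Each line was plated at 500 cells per well, treated with MIPE 4.0 drugs, kept 48 hours at 37C, then assayed for ATP content by CellTiter-Glo luminescence.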

[3] = Quantitative High-Throughput drug screen in 47 multiple myeloma cell lines against the NCATS MIPE library collection: H1112_PLB cell viability assay (AID 1918967; further: nearly all actives have a fitted effect of over 30% in size)
Method in brief: as §2

[4] = Quantitative High-Throughput drug screen in 47 multiple myeloma cell lines against the NCATS MIPE library collection: Karpas25_ECACC cell viability assay (AID 1918968; further: nearly all actives have a fitted effect of over 35% in size)
Method in brief: as §2

[5] = Quantitative High-Throughput drug screen in 47 multiple myeloma cell lines against the NCATS MIPE library collection: KMS27_JCRB cell viability assay (AID 1918970); further: nearly all actives have a fitted effect of over 30% in size
Method in brief: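 KMS27_JCRB myeloma cells, 500 per well, exposed 48 h at 37 C, 5% CO2 to MIPE 4.0 compounds. Viability from ATP by CellTiter-Glo luminescence, normalized to DMSO (100%) and medium-only (0%) wells.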

[6] = Quantitative High-Throughput drug screen in 47 multiple myeloma cell lines against the NCATS MIPE library collection: KMS26_JCRB cell viability assay (AID 1918975); further: nearly all actives have a fitted effect of over 45% in size
Method in brief: (§3)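 We plated 500 myeloma cells per well, pinned in MIPE 4.0 compounds, and incubated for 48 hours at 37C. ATP was then quantified with CellTiter-Glo, with DMSO and media-only wells defining 100% and 0%.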

[7] = Quantitative High-Throughput drug screen in 47 multiple myeloma cell lines against the NCATS MIPE library collection: MMM1_PLB cell viability assay (AID 1918976); further: nearly all actives have a fitted effect of over 35% in size
Method in brief: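 500 cells/well; MIPE 4.0 drugs pin-transferred; 48 h, 37C, 5% CO2. CellTiter-Glo, 5 min RT, luminescence. Controls: DMSO 100%, media 0%.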

[8] = Quantitative High-Throughput drug screen in 47 multiple myeloma cell lines against the NCATS MIPE library collection: KMS12BM_JCRB cell viability assay (AID 1918971); further: nearly all actives have a fitted effect of over 35% in size
Method in brief: as §3

[9] = Quantitative High-Throughput drug screen in 47 multiple myeloma cell lines against the NCATS MIPE library collection: KMS12PE_JCRB cell viability assay (AID 1918972); further: nearly all actives have a fitted effect of over 30% in size; on viability: series mostly up to about 46 µM
Method in brief: as §1

[10] = Quantitative High-Throughput drug screen in 47 multiple myeloma cell lines against the NCATS MIPE library collection: KMS20_JCRB cell viability assay (AID 1918973); further: nearly all actives have a fitted effect of over 45% in size
Method in brief: as §2
Potency means the concentration at half of the fitted maximal effect.

Compound	Potency [1]	Potency [2]	Potency [3]	Potency [4]	Potency [5]	Potency [6]	Potency [7]	Potency [8]	Potency [9]	Potency [10]
CC[C@@H]1[C@@H](C)O[C@@](O)([C@@H](C)[C@H](O)[C@H](C)[C@H]2OC(=O)C=CC=C[C@@H](C)[C@@H]([C@@H](C)[C@@H](O)[C@H](C)[C@@]3(O)C[C@H](O[C@H]4C[C@H](O)[C@H](O)[C@H](C)O4)[C@H](CC)[C@@H](C)O3)OC(=O)C=CC=C[C@@H]2C)C[C@H]1O[C@H]1C[C@H](O)[C@H](O)[C@H](C)O1	1050 nM (active)	833 nM (active)	1050 nM (active)	743 nM (active)	264 nM (active)	526 nM (active)	743 nM (active)			
COc1ccc2c(c[n+](C)c3c4cc5c(cc4ccc23)OCO5)c1OC	8330 nM (active)	2640 nM (active)	7430 nM (active)	7430 nM (active)	6620 nM (active)	3720 nM (active)	6620 nM (active)	3720 nM (active)	4690 nM (active)	
CCc1c(C(=O)C(N)=O)c2c(OCC(=O)O)cccc2n1Cc1ccccc1	inactive	inactive	inactive	inactive	inactive	inactive		inactive		
CCCCCC[C@H]1C(=O)O[C@H](C)[C@H](NC(=O)c2cccc(NC=O)c2O)C(=O)O[C@@H](C)[C@@H]1OC(=O)CC(C)C	83.3 nM (active)	296 nM (active)	132 nM (active)	166 nM (active)	235 nM (active)	132 nM (active)	148 nM (active)		469 nM (active)	
CC1=NN=C(c2ccc(N)cc2)c2cc3c(cc2C1)OCO3	inactive	inactive	inactive	inactive		inactive		inactive		
CCCC[N+]1(C)[C@H]2CC(OC(=O)[C@H](CO)c3ccccc3)C[C@H]1[C@H]1O[C@H]12 (some centres undefined)	2350 nM (active)	inactive	inactive	inactive	inactive	inactive			inactive	
CO[C@H]1CCC(O[C@H]2C[C@H]([C@]3(C)CC[C@]4(C[C@H](O)[C@@H](C)[C@@H]([C@@H](C)C=C(C)C(=O)[C@H](C)C[C@H](C)C(=O)O)O4)O3)O[C@]3(O[C@@H]([C@H]4O[C@@](O)(CO)[C@H](C)C[C@H]4C)C[C@H]3C)[C@H]2C)O[C@H]1C (some centres undefined)	526 nM (active)	526 nM (active)	662 nM (active)	1480 nM (active)		372 nM (active)	1660 nM (active)	83.3 nM (active)		
CC(C)(O)C=CC(=O)[C@](C)(O)[C@H]1[C@H](O)C[C@]2(C)[C@@H]3CC=C4[C@@H](C=C(O)C(=O)C4(C)C)[C@]3(C)C(=O)C[C@@]12C	14.8 nM (active)	37.2 nM (active)	2090 nM (active)	29.6 nM (active)	20.9 nM (active)	37.2 nM (active)	1320 nM (active)	1180 nM (active)		18.7 nM (active)
C[C@H]1CCCC=CC2C[C@H](O)C[C@@H]2[C@H](O)C=CC(=O)O1 (some centres undefined)	inactive	inactive	inactive	inactive	1 nM (active)	inactive		inactive		inactive
CCNC(=O)C[C@@H]1N=C(c2ccc(Cl)cc2)c2cc(OC)ccc2-n2c(C)nnc21	132 nM (active)	148 nM (active)	743 nM (active)	2090 nM (active)	469 nM (active)	93.5 nM (active)	209 nM (active)		166 nM (active)	
N=c1c2c(-c3ccccc3)c(-c3ccccc3)n(Cc3ccccc3)c2ncn1C1CCC(O)CC1 (centres undefined)	209 nM (active)	18700 nM (active)	6620 nM (active)	4180 nM (active)	3720 nM (active)	26400 nM (active)	18700 nM (active)		2640 nM (active)	
C[C@@]12OC(=O)[C@]1([C@@H](O)[C@@H]1C=CCCC1)NC(=O)[C@H]2CCCl	1 nM (active)	33.2 nM (active)	23.5 nM (active)	1 nM (active)	18.7 nM (active)	10.5 nM (active)	132 nM (active)	23.5 nM (active)	18.7 nM (active)	
COC[C@H]1OC(=O)c2coc3c2[C@@]1(C)C1=C(C3=O)[C@@H]2CC[C@H](O)[C@@]2(C)C[C@@H]1OC(C)=O	1180 nM (active)	3320 nM (active)	1050 nM (active)	264 nM (active)	4690 nM (active)	3320 nM (active)	1050 nM (active)			5260 nM (active)
c1ccc(CCCN2CCN(CCOC(c3ccccc3)c3ccccc3)CC2)cc1	20900 nM (active)	20900 nM (active)	26400 nM (active)	10500 nM (active)	inactive	26400 nM (active)	18700 nM (active)		inactive	13200 nM (active)
CC(C)N(CCNC(=O)CN1CCCC1=O)C(C)C	inactive	inactive	inactive	inactive				11800 nM (active)	inactive	
CC(C)[C@]12O[C@@H]1[C@@H]1O[C@]13[C@]1(O[C@H]1C[C@@H]1C4=C(CC[C@@]13C)C(=O)OC4)[C@H]2O	inactive	inactive	inactive	inactive	inactive	inactive	inactive	inactive	inactive	
CC1=C(O)C(=O)C=C2C1=CC=C1[C@@]2(C)CC[C@@]2(C)[C@@H]3C[C@](C)(C(=O)O)CC[C@]3(C)CC[C@]12C	743 nM (active)	743 nM (active)	1320 nM (active)	833 nM (active)	1870 nM (active)	418 nM (active)	1180 nM (active)			
Cc1c(C(=O)c2cccc3ccccc23)c2cccc3c2n1[C@H](CN1CCOCC1)CO3	23500 nM (active)	16600 nM (active)	23500 nM (active)	14800 nM (active)		23500 nM (active)	23500 nM (active)		7430 nM (active)	18700 nM (active)
CC[C@@]1(O)C(=O)OCc2c1cc1n(c2=O)Cc2cc3ccccc3nc2-1	20.9 nM (active)	743 nM (active)	59 nM (active)	83.3 nM (active)	16.6 nM (active)	2350 nM (active)	935 nM (active)			
Cc1c(C(=O)Nc2cccc(C(F)(F)F)c2)cc(-c2ccccc2)n1CCCN1CCOCC1	16600 nM (active)	16600 nM (active)	3720 nM (active)	11800 nM (active)	18700 nM (active)	11800 nM (active)	20900 nM (active)		10500 nM (active)	
COc1cc([C@@H]2c3cc4c(cc3[C@@H](O)C3COC(=O)C32)OCO4)cc(OC)c1O (some centres undefined)	41.8 nM (active)	118 nM (active)	52.6 nM (active)	59 nM (active)	14.8 nM (active)	105 nM (active)	93.5 nM (active)	41.8 nM (active)		
CC[C@@H](C(N)=O)N1CCCC1=O	inactive	inactive	inactive	inactive						inactive
N#C[C@H](O[C@@H]1O[C@H](CO[C@@H]2O[C@H](CO)[C@H](O)[C@H](O)[C@H]2O)[C@H](O)[C@H](O)[C@H]1O)c1ccccc1	13200 nM (active)	18700 nM (active)	26400 nM (active)	18700 nM (active)	6620 nM (active)	20900 nM (active)	23500 nM (active)	20900 nM (active)		18700 nM (active)
C[C@@H]1O[C@@H](O[C@@H]2C=C3CC[C@@H]4[C@@H](CC[C@]5(C)[C@H](c6ccc(=O)oc6)CC[C@@]45O)[C@@]3(C)CC2)[C@H](O)[C@H](O)[C@H]1O	26.4 nM (active)	46.9 nM (active)	41.8 nM (active)	23.5 nM (active)	8.3 nM (active)	41.8 nM (active)	26.4 nM (active)			
O=c1[nH]c2ccc(Cl)cc2c(N[C@@H]2CN3CCC2CC3)c1-c1nc2ccccc2[nH]1	33.2 nM (active)	1050 nM (active)	418 nM (active)	235 nM (active)	187 nM (active)	2640 nM (active)	6620 nM (active)		83.3 nM (active)	
C[C@]12Cc3cn[nH]c3C[C@@H]1CC[C@@H]1[C@H]2CC[C@@]2(C)[C@H]1CC[C@]2(C)O	inactive	14800 nM (active)	inactive	inactive			23500 nM (active)	16600 nM (active)	inactive	
C[C@@H]1CC[C@@]2(OC1)O[C@H]1C[C@H]3[C@@H]4CC=C5C[C@@H](O[C@@H]6O[C@H](CO)[C@@H](O[C@@H]7O[C@@H](C)[C@H](O)[C@@H](O)[C@@H]7O)[C@H](O)[C@@H]6O[C@@H]6O[C@@H](C)[C@H](O)[C@@H](O)[C@@H]6O)CC[C@]5(C)[C@@H]4CC[C@]3(C)[C@@H]1[C@H]2C	5260 nM (active)	2350 nM (active)	4690 nM (active)	3320 nM (active)	935 nM (active)	2350 nM (active)	2350 nM (active)		1320 nM (active)	4180 nM (active)
CC(C)(C)c1cc(C=C(C#N)C#N)cc(Br)c1O	4180 nM (active)	23500 nM (active)	16600 nM (active)	3720 nM (active)				16600 nM (active)		
CN1[C@H]2CC(O)C[C@H]1[C@H]1O[C@H]12 (some centres undefined)	8330 nM (active)	18700 nM (active)	16600 nM (active)	5900 nM (active)	inactive	16600 nM (active)	20900 nM (active)		inactive	
CN1CCN(c2ccc([N+](=O)[O-])c3no[n+]([O-])c23)CC1	13200 nM (active)	18700 nM (active)	23500 nM (active)	18700 nM (active)	20900 nM (active)		20900 nM (active)	18700 nM (active)	16600 nM (active)	
